Consider 40 compounds from PubChem BioAssay.

Calls of active or inactive are those of the source. The rule behind the calls is not given here.

For this test, the target named is Pantothenate synthetase (Mycobacterium tuberculosis (strain ATCC 25618 / H37Rv)) (UniProt P9WIL5). Put plainly: Coupled enzyme confirmation of inhibitors against recombinant Mtb PanC (AID 375).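 Note: 0% = full reaction with vehicle and 100% = no enzyme background.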 The following applies: coupled enzyme assay; at 10 µM, active compounds read high.
Chain of Pantothenate synthetase (Mycobacterium tuberculosis (strain ATCC 25618 / H37Rv)) (P9WIL5 whole entry, looked up): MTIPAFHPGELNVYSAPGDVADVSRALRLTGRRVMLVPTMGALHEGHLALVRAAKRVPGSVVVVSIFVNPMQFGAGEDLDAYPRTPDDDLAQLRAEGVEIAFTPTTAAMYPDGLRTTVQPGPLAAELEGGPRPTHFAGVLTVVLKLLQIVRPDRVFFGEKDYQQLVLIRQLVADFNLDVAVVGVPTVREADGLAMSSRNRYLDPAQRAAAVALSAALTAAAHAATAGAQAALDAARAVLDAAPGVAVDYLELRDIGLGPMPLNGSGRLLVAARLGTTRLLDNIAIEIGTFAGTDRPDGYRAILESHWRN
What is called inhibition is the relative decrease from the control value, in per cent. Take `Cc1cc(C)n2nc[n+](C)c2n1`: the inhibition was 0% (inactive). With `O=C1c2ccccc2C(=O)N1CCC(=O)N1CCc2ccccc21`, the inhibition was 0% (inactive). Next, `O=C(c1ccco1)N1CCN(CC2CC3C=CC2C3)CC1` (stereo not given): 7% (inactive); `CCCC(=O)Nc1ccccc1-c1nnn(CC(=O)Nc2ccc(OCC)cc2)n1`: 0% (inactive); `COc1ccc(CCn2c(-c3ccco3)nc3ccccc3c2=O)cc1OC`: 0% (inactive). Next, `CC(C)CCNC(=O)C(C)N(Cc1ccc(F)cc1)C(=O)c1ccc(CN2CCCCC2)o1` (stereo not given): 1% (inactive); `COCCCN(Cc1ccccn1)S(=O)(=O)Cc1ccccc1`: 0% (inactive); `COc1cccc(-c2noc(-c3cccs3)n2)c1`: 1% (inactive). Next, `COCCNC(=O)CSc1nc(-c2ccc(OC)c(OC)c2)cc(C(F)(F)F)n1`: 2% (inactive); `COc1ccccc1OCC(=O)NCC1CCCCC1`: 0% (inactive); `O=c1c2ccccc2nc(-c2cccc(Cl)c2)n1O`: 4% (inactive). With `CCn1c2ccccc2c2cc(NC(=O)CSc3nnc(C4CC4)n3Cc3ccco3)ccc21`, the inhibition is 1% (inactive). `O=C(Nc1ccc(N2CCCCC2)cc1)c1ccc(F)cc1`: the inhibition is 0% (inactive).

Regarding `COc1ccc(OC)c(S(=O)(=O)N2CCC(C(=O)NCC3CCCO3)CC2)c1` (stereo not given), the inhibition is 7% (inactive).

As for `C[N+]1=C2CCCCCN2C(O)(c2ccccc2)C1` (stereo not given), the inhibition was 7% (inactive). Next, `O=C(CC1(O)C(=O)Nc2ccccc21)c1ccc2c(c1)OCO2` (stereo not given): 0% (inactive); `CC(NC(=O)c1ccco1)C(c1cccs1)N1CCN(c2ccc(F)cc2)CC1` (stereo not given): 0% (inactive). Next, `CC(=O)OC(C(=O)NCc1ccco1)c1cccnc1` (stereo not given): 0% (inactive); `COc1ccc(Cc2nn3c(-c4cc(OC)c(OC)c(OC)c4)nnc3s2)cc1`: 0% (inactive). The figure for `COC(=O)c1sc(S(=O)(=O)NCc2cccs2)c(C(=O)OC)c1C` is 0% (inactive). For `Cc1noc(C(=O)Nc2ccc3c(c2)OCO3)c1Cl`, the inhibition was 0% (inactive). Next, `C=CCn1c(C)cc(C(=O)CSc2nc3ccccc3c(=O)[nH]2)c1C`: 0% (inactive). The figure for `O=C(CN(CCc1ccccc1)C(=O)CN1C(=O)COc2ccccc21)NCc1ccco1` is 10% (inactive); for `Cc1ccc(S(=O)(=O)CCc2nnc(NC(=O)c3cnccn3)s2)cc1` it is 8% (inactive); for `CCOC(=O)N1CCN(CCC(=O)c2ccc(Cl)cc2)CC1` it is 2% (inactive). Next, `CN1CCN(S(=O)(=O)c2ccc(Sc3nnc(-c4cccs4)n3-c3ccccc3)nc2)CC1`: 3% (inactive); `COC(=O)Cc1csc(N)n1`: 0% (inactive). On to `Cc1ccc2nc(SCC(=O)NCc3ccco3)c(C#N)cc2c1`, for which the inhibition is 0% (inactive). The figure for `CCOc1cc(NC(=O)c2ccco2)c(OCC)cc1NC(=O)CCc1ccc(OC)cc1` is 3% (inactive); for `COc1ccccc1N1CC(C(=O)Nc2cccc(C(=O)O)c2)CC1=O` (stereo not given) it is 0% (inactive). Regarding `Cn1nnnc1SCC1=C(C(=O)O)N2C(=O)[C@@H](NC(=O)[C@H](O)c3ccccc3)[C@H]2SC1`, the inhibition is 0% (inactive).

As to `Cn1c(N2CCC(C(N)=O)CC2)nc2c1c(=O)n(Cc1ccc(Br)cc1)c(=O)n2C`, the inhibition was 0% (inactive). `COC(=O)c1ccc(NC2(C#N)C(=O)Nc3ccccc32)cc1` (stereo not given): the inhibition is 0% (inactive).

With `COc1ccccc1-n1nnnc1SCc1ccccc1`, the inhibition is 3% (inactive).

In the case of `COc1ccc(C(=O)NCCn2ccc3ccccc32)cc1`, the inhibition is 0% (inactive).

On to `O=C(CSc1nc2ccccc2s1)N1CCN(C(=O)c2ccco2)CC1`, for which the inhibition was 0% (inactive). The figure for `CCCn1c(=O)[nH]c(=O)c2[nH]cnc21` is 0% (inactive); for `O=C(c1ccc(Cl)c(Cl)c1)N1CCOCC1` it is 5% (inactive). Next, `CC(c1ccccc1)N1C(=O)c2ccc(C(=O)NCc3ccco3)cc2C1=O` (stereo not given): 1% (inactive). Next, `COc1ccc(OCCOC(=O)c2cccc(-n3cnnn3)c2)cc1`: 0% (inactive).
